# Assay results: PubChem BioAssay (NCATS)
# Records with an inconclusive call do not appear. Where a call stands in place of a potency, no number is given. Activity calls are given as the source filed them. Unless noted, calls follow the shape of the dose curve; as a rule, active = well fitted curve in the direction sought with a large enough effect; inconclusive = small, poorly fitted or top-dose-only effect, or another doubt; inactive = no such curve, though single readings can be large; an effect the other way counts as inactive or inconclusive.
# What was measured:
# [1] = target: Rap guanine nucleotide exchange factor 3 (Homo sapiens) (UniProt O95398); test: Confirmatory qHTS for agonist of cAMP-regulated guanine nucleotide exchange factor 3 (EPAC1) (AID 1645881);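 also: EPAC1 catalysed release of BODIPY-GDP from Rap1B seen as fluorescence loss; nearly all actives have a fitted effect of over 75% in size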
# Sequence of Rap guanine nucleotide exchange factor 3 (Homo sapiens) (O95398 whole entry, looked up): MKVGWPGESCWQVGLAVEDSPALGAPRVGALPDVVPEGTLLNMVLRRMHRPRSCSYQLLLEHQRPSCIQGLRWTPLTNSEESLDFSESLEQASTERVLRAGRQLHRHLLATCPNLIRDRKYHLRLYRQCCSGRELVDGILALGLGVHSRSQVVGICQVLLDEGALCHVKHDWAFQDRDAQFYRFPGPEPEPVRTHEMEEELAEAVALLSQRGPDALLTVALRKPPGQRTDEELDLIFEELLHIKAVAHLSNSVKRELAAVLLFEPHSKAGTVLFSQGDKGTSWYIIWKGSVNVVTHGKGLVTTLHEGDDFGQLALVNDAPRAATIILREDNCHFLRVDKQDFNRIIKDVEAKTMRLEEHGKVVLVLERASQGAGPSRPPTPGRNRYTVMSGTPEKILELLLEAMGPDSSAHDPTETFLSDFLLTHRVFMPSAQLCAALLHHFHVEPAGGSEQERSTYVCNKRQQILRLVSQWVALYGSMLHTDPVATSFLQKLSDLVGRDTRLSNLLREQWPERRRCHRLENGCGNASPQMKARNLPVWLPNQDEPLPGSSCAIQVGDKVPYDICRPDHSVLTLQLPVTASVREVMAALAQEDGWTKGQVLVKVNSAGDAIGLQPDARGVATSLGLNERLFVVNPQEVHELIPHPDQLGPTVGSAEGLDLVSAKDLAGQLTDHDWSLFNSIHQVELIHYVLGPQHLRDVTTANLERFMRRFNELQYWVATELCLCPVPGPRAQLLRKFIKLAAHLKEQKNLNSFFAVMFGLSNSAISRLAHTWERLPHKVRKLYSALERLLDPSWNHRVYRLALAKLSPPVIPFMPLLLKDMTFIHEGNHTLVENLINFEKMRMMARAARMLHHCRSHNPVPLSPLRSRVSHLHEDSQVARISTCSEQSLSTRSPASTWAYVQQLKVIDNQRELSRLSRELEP
# [2] = target: Rap guanine nucleotide exchange factor 4 (Homo sapiens) (UniProt Q8WZA2); test: Confirmatory qHTS for agonist of cAMP-regulated guanine nucleotide exchange factor 4 (EPAC2) (AID 1645884);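 also: nucleotide exchange releases bodipy-GDP from Rap1 and this lowers its fluorescence; nearly all actives have a fitted effect of over 65% in size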
# Sequence of Rap guanine nucleotide exchange factor 4 (Homo sapiens) (Q8WZA2 whole entry, looked up): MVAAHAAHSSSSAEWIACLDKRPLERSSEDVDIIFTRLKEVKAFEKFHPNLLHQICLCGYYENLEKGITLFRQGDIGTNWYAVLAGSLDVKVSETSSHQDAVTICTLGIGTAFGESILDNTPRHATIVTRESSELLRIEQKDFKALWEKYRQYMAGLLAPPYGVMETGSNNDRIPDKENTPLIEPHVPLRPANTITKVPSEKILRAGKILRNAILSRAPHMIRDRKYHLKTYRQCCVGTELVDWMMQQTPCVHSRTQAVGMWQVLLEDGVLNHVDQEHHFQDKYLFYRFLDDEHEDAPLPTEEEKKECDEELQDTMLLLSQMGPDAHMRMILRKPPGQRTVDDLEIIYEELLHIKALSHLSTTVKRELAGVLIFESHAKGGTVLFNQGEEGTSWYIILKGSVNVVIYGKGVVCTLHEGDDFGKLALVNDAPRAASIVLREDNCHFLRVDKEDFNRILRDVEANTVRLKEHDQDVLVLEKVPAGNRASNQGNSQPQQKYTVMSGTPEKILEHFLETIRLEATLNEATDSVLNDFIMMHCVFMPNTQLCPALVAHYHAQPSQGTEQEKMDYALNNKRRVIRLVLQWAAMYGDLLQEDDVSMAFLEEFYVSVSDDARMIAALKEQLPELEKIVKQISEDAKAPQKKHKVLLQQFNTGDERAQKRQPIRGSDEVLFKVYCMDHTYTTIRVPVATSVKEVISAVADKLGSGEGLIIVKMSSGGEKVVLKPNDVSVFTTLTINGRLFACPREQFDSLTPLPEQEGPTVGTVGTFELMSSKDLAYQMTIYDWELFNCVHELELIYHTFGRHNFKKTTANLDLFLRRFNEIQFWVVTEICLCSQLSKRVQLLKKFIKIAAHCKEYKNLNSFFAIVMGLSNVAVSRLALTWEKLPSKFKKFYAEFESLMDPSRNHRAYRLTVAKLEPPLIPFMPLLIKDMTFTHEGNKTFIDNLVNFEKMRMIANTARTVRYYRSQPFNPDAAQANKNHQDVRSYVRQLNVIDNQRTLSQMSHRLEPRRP
# [3] = target: Catechol O-methyltransferase (Homo sapiens) (UniProt P21964); test: Confirmatory Screen for Target Class Profiling of Small Molecule Inhibitors of Methyltransferases (AID 1745852); details: MTase-Glo luminescence, SAH detection, recombinant enzyme; measured here: COMT max response; stronger effect = lower value
# Sequence of Catechol O-methyltransferase (Homo sapiens) (P21964 whole entry, looked up): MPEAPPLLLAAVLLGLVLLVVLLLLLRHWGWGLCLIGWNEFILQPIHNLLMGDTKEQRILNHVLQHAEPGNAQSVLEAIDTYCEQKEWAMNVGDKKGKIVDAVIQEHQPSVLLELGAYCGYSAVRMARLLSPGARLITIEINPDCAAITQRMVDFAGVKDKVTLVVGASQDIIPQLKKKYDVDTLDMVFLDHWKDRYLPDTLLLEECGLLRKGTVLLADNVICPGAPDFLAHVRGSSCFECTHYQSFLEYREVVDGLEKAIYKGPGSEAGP
# [4] = target: Guanidinoacetate N-methyltransferase (Homo sapiens) (UniProt Q14353); test: as above; details: MTase-Glo luminescence, SAH detection, recombinant enzyme; at 57.3 µM (top of the series)
# [5] = target: Nicotinamide N-methyltransferase (Homo sapiens) (UniProt P40261); test: as above; details: MTase-Glo luminescence, SAH detection, recombinant enzyme; measured here: NNMT max response; stronger effect = lower value
# Sequence of Nicotinamide N-methyltransferase (Homo sapiens) (P40261 whole entry, looked up): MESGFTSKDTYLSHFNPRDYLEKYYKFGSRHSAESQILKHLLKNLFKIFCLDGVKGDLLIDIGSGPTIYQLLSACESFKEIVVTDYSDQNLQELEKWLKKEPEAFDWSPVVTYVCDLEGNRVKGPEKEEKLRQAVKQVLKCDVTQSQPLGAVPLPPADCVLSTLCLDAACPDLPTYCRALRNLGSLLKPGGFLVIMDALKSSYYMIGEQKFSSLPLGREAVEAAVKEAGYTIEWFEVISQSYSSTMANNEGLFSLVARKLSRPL
# [6] = target: Phenylethanolamine N-methyltransferase (Homo sapiens) (UniProt P11086); test: as above; details: MTase-Glo luminescence, SAH detection, recombinant enzyme; measured here: PNMT max response; stronger effect = lower value
# Sequence of Phenylethanolamine N-methyltransferase (Homo sapiens) (P11086 whole entry, looked up): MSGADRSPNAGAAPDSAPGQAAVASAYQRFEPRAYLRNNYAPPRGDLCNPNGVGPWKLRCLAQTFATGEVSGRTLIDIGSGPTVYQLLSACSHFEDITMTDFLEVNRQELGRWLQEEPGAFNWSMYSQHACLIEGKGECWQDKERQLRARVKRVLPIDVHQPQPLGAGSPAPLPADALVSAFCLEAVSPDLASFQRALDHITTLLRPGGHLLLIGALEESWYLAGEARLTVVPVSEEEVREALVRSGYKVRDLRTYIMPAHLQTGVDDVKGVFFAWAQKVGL
# [7] = target: Rap guanine nucleotide exchange factor 4 (Homo sapiens) (UniProt Q8WZA2); test: Confirmatory qHTS for antagonist of cAMP-regulated guanine nucleotide exchange factor 4 (EPAC2) (AID 1645885); also: potency is read from the fitted curve at half-maximal effect; nearly all actives have a fitted effect of over 25% in size
# [8] = Confirmation and Secondary Assay for Modulators of Hemoglobin Beta Chain Splicing at IVS2 654 locus (AID 910);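 also: HeLa cells stably carrying EGFP split by mutant beta-globin IVS2-654 intron; per-well total GFP intensity by laser scanning cytometry after 2-day treatment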
# Procedure, shortened: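 Readout: per-well total peak green fluorescence (488 nm ex, 500–520 nm em) from objects 5–250 µm, reflecting correct splicing of an EGFP-654 reporter. Compounds were applied for 2 days at 37 °C to overnight-plated HeLa EGFP-654 cells; controls were DMSO and 500 nM IVS2-654 PNA.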
# [9] = Confirmation and Secondary Assay for Modulators of Hemoglobin Beta Chain Splicing at IVS2 705 locus (AID 930);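 also: HeLa cells stably expressing the EGFP-705 splicing reporter; GFP fluorescence per well restored by corrected splicing of the IVS2-705 intron in EGFP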
# Procedure, shortened: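 Splice-correction reporter: EGFP cDNA split by beta-globin intron 2 bearing the 705 mutation, stably in HeLa. Compound incubation 2 days, 37C; fluorescent objects 5-250 µm summed per well.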
# [10] = target: DNA dC->dU-editing enzyme APOBEC-3G (Homo sapiens) (UniProt Q9HC16); test: qHTS for inhibitors of Vif-A3G interactions: Validation (AID 588379)
# Sequence of DNA dC->dU-editing enzyme APOBEC-3G (Homo sapiens) (Q9HC16 whole entry, looked up): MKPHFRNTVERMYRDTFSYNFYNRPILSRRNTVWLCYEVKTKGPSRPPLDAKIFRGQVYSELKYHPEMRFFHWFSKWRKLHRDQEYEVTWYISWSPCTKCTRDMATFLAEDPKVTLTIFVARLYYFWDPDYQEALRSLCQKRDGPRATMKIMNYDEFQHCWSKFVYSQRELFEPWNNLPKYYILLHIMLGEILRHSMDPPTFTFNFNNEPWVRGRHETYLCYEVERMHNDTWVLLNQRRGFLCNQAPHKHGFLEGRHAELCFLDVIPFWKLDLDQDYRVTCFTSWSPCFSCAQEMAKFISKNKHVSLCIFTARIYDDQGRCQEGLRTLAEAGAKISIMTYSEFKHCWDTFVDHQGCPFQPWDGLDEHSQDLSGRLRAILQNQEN
# Procedure, shortened: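 HeLa cells stably expressing Vif and A3G-eYFP, 700 cells/well, incubated overnight at 37 deg C, then exposed to compound overnight at 37 deg C. Inhibition of Vif-mediated degradation read as increased yellow fluorescence (Ex 488/Em 500-530) by laser-scanning cytometry.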
# [11] = NCATS anti-infectives library activity on HEK293 viability as a counter-qHTS vs the C. elegans viability qHTS (AID 1745854);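 also: HEK293 cells exposed to compounds for 24 hr before the viability read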
# Procedure, shortened: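 HEK293 cells (1,500/well) exposed 24 hr at 37C to 1:5 titrations, up to 41.7 uM final; counter-screen to a C. elegans viability qHTS. Viability by CellTiter-Glo luminescence after 10 min at room temperature; digitonin as control.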
# [12] = NCATS anti-infectives library activity on the primary C. elegans qHTS viability assay (AID 1745855; calls by dose curve; also: potency is read from the fitted curve at half-maximal effect); details: C. elegans worm area imaging, day 7
# Procedure, shortened: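 Viability read-out is GFP fluorescence of PE254-GFP-FLuc C. elegans, measured by laser cytometry (488 nm) at day 0, 3 and 7. Ten L1 worms per well were incubated 7 days at 21 °C with compounds and bacterial capsules in S medium.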
compound,measurement,setting,value
COc1ccc(C(=O)N2CCC3(CCCN(Cc4cc(C(F)(F)F)cc(C(F)(F)F)c4)C3)CC2)cc1,Potency,[1],inactive
same,Potency,[2],inactive
O=C(c1csnn1)N1CCC2(CC1)CN(c1cccc(-c3ccccc3)c1)C2,Potency,[1],inactive
same,Potency,[2],inactive
O=C(CCCCCN1C(=O)c2cccc3cccc(c23)C1=O)NO,activity,[3],0.323%
same,"activity change, negative = inhibition",[4],0.722%
same,activity,[5],-12.3%
same,activity,[6],-6.54%
COc1cccc(Cn2c(=O)c(-c3ccc(Cl)cc3)nc3cnc(N4CCNCC4)nc32)c1,Potency,[1],inactive
same,Potency,[7],39.3 µM (active)
COc1c(O)cc2oc3cc(O)c(CC=C(C)C)c(O)c3c(=O)c2c1CC=C(C)C,Potency,[8],inactive
same,outcome,[9],inactive
same,outcome,[10],inactive
same,outcome,[11],inactive
same,Potency,[12],6.48 µM (active)
